Drawing on PubChem BioAssay (NCI), this text covers growth for 25 molecules.

The structures appear in SMILES notation. This is part of a sample that, as a whole, favours compounds with a hit. Of some 83,000 tested, about 20% had one in any assay.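 96-well plates, one dose, 48 hours. Percent growth reported; active if below 10.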 Unmarked numbers belong to inactive results. Activity calls are given as the source filed them.

For the experiment, the system named is MDA-MB-468 breast. Description: NCI-60 one-dose screen, 48 h (100 = growth as untreated, 0 = no growth, -100 = all killed). The following applies: 10 µM unless noted.
`Cc1nc2ccccc2n1-c1ncnc2c1CC(C)c1ccccc1N2C` (stereo not given): the growth is 80.9%.
For the molecule `Nc1n[nH]c2ccc([C@@H]3Nc4ccc5[nH]ncc5c4[C@H]4[C@H]5CCC(C5)[C@H]43)cc12`, the growth is 28.1%.
Take `CCCCOc1ccc(NC(=O)n2nc(N=NN(C)C)c3ccc(Cl)cc32)cc1`: the growth is 97.9%.
The result for `CCOC(=O)Cn1c(-c2nonc2NC(=O)c2ccccc2F)nc2ccccc21` reads 76%.
To `Cn1ncc2c(=O)nc3c(-c4ccccc4)n[nH]n3c21` belongs 101%.
The result for `CC(C)C1=C[C@@]23CC[C@H]4[C@](C)(COCCC#N)CCC[C@]4(C)[C@H]2C[C@@H]1[C@@H]1[C@H]3[C@@H](OCCC#N)CC[C@@H]1OCCC#N` reads -4.51% (active); that for `O=C1NC(=O)C(=Cc2cn(Cc3ccccn3)c3ccccc23)C(=O)N1`, -51.2% (active).
As to `O=C(CNc1c(Cl)cccc1Cl)Nc1ccc(-c2nc3ccccc3s2)cc1`, the growth was -7.4% (active).
To `CC(=O)Nc1ccc(-n2c(O)c(/C=N/NC(=O)Cc3ccccc3Nc3c(Cl)cccc3Cl)sc2=S)cc1` belongs 94.2%; to `O=CN(SSN(C=O)C1CCCCC1)C1CCCCC1`, 108%.
`O=C(Nc1cccc(NC(=O)C2CCCCC2)c1)c1ccccn1`: the growth is 116%.
To `Cc1ccc(-c2cc3nc(C(Cl)Cl)nc(-c4ccccc4C)n3n2)cc1` belongs 49.8%; to `Cn1c(=O)c2c(nc(N3CCCC3)n2C)n(C)c1=O`, 99.5%; to `Cc1cc(C)c(NC(=O)c2sc3nc4c(cc3c2N)C(=O)CCC4)c(C)c1`, -27.2% (active).
The result for `O=C(Oc1ccc(CO[N+](=O)[O-])cc1)c1ccccc1` reads -67.7% (active); that for `COc1cc(C)cc2oc3oc(=O)c(-c4nc5ccccc5s4)cc3c(=O)c12`, 104%; that for `COC(=O)Nc1nc2ccc(C3(c4ccc(F)cc4)OCCO3)cc2[nH]1`, 23.3%.
Turning to `CCN1C(=O)N(CC)C2Nn3c(s/c(=C4\C(=O)N(CCC(C)C)c5ccccc54)c3=O)=NC21` (stereo not given), the growth is 11.6%.
Turning to `CC(C)OC(=O)c1ccc2n1CCCc1cnc(Nc3ccccc3)nc1-2`, the growth is 44.6%.
Take `O=C(Nc1ccc(-n2cc(-c3ccncc3)c(-c3ccc(Cl)c(O)c3)n2)cc1)Nc1cc(C(F)(F)F)cc(C(F)(F)F)c1`: the growth is 13.9%.
As to `COCCOCCOCc1n(Cc2ccc3ccccc3n2)c2ccccc2[n+]1Cc1ccc2ccccc2c1`, the growth was -50.1% (active).
On to `CN(C)CCC(=O)c1ccc([N+](=O)[O-])cc1`, for which the growth is 86.5%.
As for `NC1(N2SC(S)=C3CCCC=C32)CCCCC1`, the growth was 99.9%.
As for `[2H]c1nc(Nc2ncc(F)c(-c3cc(F)c4nc(C)n(C(C)C)c4c3)n2)c([2H])c([2H])c1CN1CCN(C([2H])([2H])C([2H])([2H])[2H])CC1`, the growth was 103%.
In the case of `Nc1c(C(=O)Nc2cccc(Cl)c2Cl)sc2nc3c(cc12)C(=O)CCC3`, the growth was 71.8%.
